Hits are enriched below; roughly 0.33% of the tested compounds scored in any of these assays.
FXIIa inh = inhibitors of human coagulation factor XIIa; purified human FXIIa, AMC substrate fluorescence, 2 h; 0.2% of 33,000 active; inhibition, % at 10 µM; P00748; in the data active = inhibition above about 30%;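 note: 0% = enzyme with vehicle only and 100% = no enzyme blank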
FXIa inh = inhibitors of human coagulation factor XIa. P03951. purified human FXIa, fluorogenic AMC substrate cleavage. inhibition, % at 10 µM. 0.3% of 33,000 active;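 active = inhibition above 40% in the primary screen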;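 note: 0% = enzyme without compound and 100% = blank wells lacking enzyme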
Target sequence (P03951 19-387 limits assumed): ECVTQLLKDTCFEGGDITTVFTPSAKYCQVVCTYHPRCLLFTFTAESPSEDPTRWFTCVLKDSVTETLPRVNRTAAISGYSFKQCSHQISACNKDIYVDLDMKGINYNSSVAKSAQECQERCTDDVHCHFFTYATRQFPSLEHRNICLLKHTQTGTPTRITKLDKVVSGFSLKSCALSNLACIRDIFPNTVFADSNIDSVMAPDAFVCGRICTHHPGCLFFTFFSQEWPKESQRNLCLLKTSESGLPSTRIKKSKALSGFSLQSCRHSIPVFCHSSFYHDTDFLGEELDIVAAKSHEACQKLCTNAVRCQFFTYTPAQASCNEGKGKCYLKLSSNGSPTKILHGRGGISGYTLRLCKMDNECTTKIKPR
Target sequence (P03951 388-625 limits assumed): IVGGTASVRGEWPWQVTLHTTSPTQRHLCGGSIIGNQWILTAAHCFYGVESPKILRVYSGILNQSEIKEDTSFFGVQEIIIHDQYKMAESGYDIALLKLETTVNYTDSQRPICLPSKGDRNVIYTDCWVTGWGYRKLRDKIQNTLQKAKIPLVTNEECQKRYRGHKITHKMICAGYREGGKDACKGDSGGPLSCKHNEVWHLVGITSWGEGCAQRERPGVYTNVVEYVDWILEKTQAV
Active calls of the source: *.

SMILES	FXIIa inh	FXIa inh
COc1ccccc1-n1cnnc1SCC(=O)Nc1nc(C)c(Cl)cc1Cl	5	43*
Cc1ccc(NC2CC(=O)N(c3ccc(N4CCCCC4)cc3)C2=O)cc1 (stereo unspecified)	3	-1
CCc1nnc(NC(=O)CSc2nnc(C)n2Cc2ccccc2)s1	4	5
CCOC(=O)N1CCN(C/C(C)=C/c2ccccc2)CC1	31*	2
CN(C)S(=O)(=O)c1ccc(S(=O)(=O)N2CCCC2)cc1	5	6
COc1ccc(CC(=O)NCc2ccc3c(c2)OCO3)cc1	7	53*
CN(CCOc1ccccc1)c1ccc(S(=O)(=O)N2CCCCC2)cn1	11	41*
O=C(CC1NCCNC1=O)Nc1ccc2c(c1)OCCO2 (stereo unspecified)	5	-7
Cc1cc(Nc2nc3ccccc3nc2Cl)n(-c2ccccc2C)n1	2	1
C=CCn1c(=O)c2c(nc(Br)n2Cc2ccccc2Cl)n(C)c1=O	3	46*
CCN(CC)C(=O)Oc1ccc2c(=O)c(-c3ccccc3)coc2c1	4	2
Cc1ccc2cc3c(nc2c1)N(Cc1ccco1)CC3	2	-5
COc1ccc(C(=O)n2nc(-c3ccccc3)nc2N)cc1OC	62*	1
CCOc1ccc(S(=O)(=O)Nc2ccccn2)c2ccccc12	0	-6
Cc1ccc(OC(=O)c2ccc(Br)o2)cc1	8	8
COC(=O)C(Cc1c[nH]c2ccccc12)NC(C)=O (stereo unspecified)	-17	103*
Cc1ccc(N(C(=O)c2ccccn2)C2(C(=O)NC3CCCC3)CCCCC2)cc1	6	42*
COc1ccc(-n2cnnc2SCC(=O)Nc2nc(C)c(Cl)cc2Cl)cc1	5	3
CC1Cc2ccccc2N1C(=O)COC(=O)c1cccnc1Cl (stereo unspecified)	7	6
O=C(c1ccccc1)c1ccc(N2CCOCC2)c(NC(=O)c2ccco2)c1	1	0
C/C(=C\C(=O)c1ccc(Cl)cc1)Nc1ccc(N2CCOCC2)cc1	6	5
Cc1ccc(NC(=O)Nc2ccccc2C#N)c(Cl)c1	5	5
COc1ccc(CN2CC(C(=O)NCc3ccc4c(c3)OCO4)CC2=O)cc1 (stereo unspecified)	2	32
CCOc1ccc(S(=O)(=O)NCC(=O)N(C)Cc2cccnc2)cc1	2	-8
CC(C)c1nc2ccc(NC(=O)C3CCCCC3)cc2[nH]1	-16	104*
SMILES	FXIIa inh	FXIa inh
Cc1ccc(C2=N/C(=C\c3cccs3)C(=O)N2Nc2ccccc2)cc1	14	-6
O=c1c(-c2ccco2)[n+]([O-])c2ccccc2n1OCc1ccccc1	12	-7
CC12CC(c3ccccc3O1)N(C(=O)c1ccc(Br)o1)C(=O)N2c1ccccc1 (stereo unspecified)	7	-7
Cc1ccc(C(=O)n2nnc3ccccc32)cc1	68*	97*
O=C(Oc1ccc2c(=O)c(Cl)coc2c1)c1cccnc1	29	59*
Cc1ccc(-c2csc(N3CCC(NS(=O)(=O)c4ccc5c(c4)OCCO5)CC3)n2)cc1	-12	59*
O=C(Nc1ccccc1C(=O)N1CCOCC1)c1ccc(F)cc1	5	47*
Cc1nnc(C)n1/N=C/c1ccccc1	1	-3
CCOc1ccccc1OC(=O)c1ccco1	5	4
CCn1c(SCC(=O)c2[nH]c(C)c(C(C)=O)c2C)nnc1-c1ccccc1	-10	41*
COc1ccc(Nc2ncnc3c2cnn3Cc2ccc(C)cc2)cc1	-4	2
CCc1nc(N)c(C#N)c(-c2cccc3ccccc23)c1C	2	4
CN(c1ccc(C(=O)Nc2ccccc2C(=O)N2CCOCC2)cc1)S(C)(=O)=O	4	-5
CC(=O)c1ccc(OC(=O)c2ccc(Br)o2)cc1	50*	13
CCn1c(SCC(=O)N2c3ccccc3Sc3ccc(Cl)cc32)nc2c1c(=O)n(C)c(=O)n2C	5	-1
COc1cc(C(N)=O)ccc1OCc1ccccc1	4	2
O=C(Nc1nc2n(n1)C(c1ccccc1)C=C(c1ccccc1)N2)c1ccco1 (stereo unspecified)	25	1
O=C(c1ccccn1)N(Cc1ccco1)C1(C(=O)NC2CCCC2)CCCCC1	-13	24
Nc1[nH]nc2nc(NCc3ccccc3)c3c(c12)CCN(Cc1ccccc1)C3	-17	1
O=C1N=C(c2ccccc2)S/C1=C\c1cccs1	46*	38
O=C(Cn1[nH]c(=O)c2ccccc2c1=O)OCC(=O)N(Cc1ccccc1)Cc1ccccc1	-12	-13
O=C(Nc1ccc2nc(-c3ccccn3)[nH]c2c1)C1CCCCC1	3	0
CCOC(=O)c1c(C)[nH]c(C)c1C(=O)CSc1nnc(-c2ccncc2)n1Cc1ccccc1	1	-7
CCOC(=O)N1CCN(CC(=O)Nc2ccc(C)cc2)CC1	2	4
O=C(Nc1ccc(Cl)cc1)N(C1=NCCC1)c1ccc(OC(F)F)cc1	-15	3
SMILES	FXIIa inh	FXIa inh
CCOc1ccc(S(=O)(=O)NCc2ccc(OC)cc2)c2cccnc12	9	62*
O=c1c(-c2cc3ccccc3o2)[n+]([O-])c2ccccc2n1OCc1ccccn1	-11	40*
COC(=O)Nc1ccc(S(=O)(=O)Nc2cccc3ccccc23)cc1	6	3
CCOC(=O)Cn1c(=O)c2c(nc(Br)n2Cc2ccccc2Cl)n(C)c1=O	3	-5
O=C(c1cccc2ccccc12)n1nnc2ccccc21	27	48*
CCSCCOC(=O)C1=C(C)NC(=O)NC1c1ccccc1 (stereo unspecified)	4	3
COCCNC(=O)COC(=O)c1[nH]c(C)c(C(C)=O)c1C	14	0
N#Cc1ccccc1Cn1c(=O)n(C2CCCC2)c(=O)c2ccccc21	-9	-11
Cc1csc(NC(=O)CSc2nc3ccccc3s2)n1	7	4
COc1cc(/C=c2\sc3n(c2=O)C(c2ccccc2)C(c2ccccc2)=NN=3)ccc1O (stereo unspecified)	5	-5
Cc1ccc(N2C(=O)c3sc4nnc(C)c(=O)n4c3C2=O)cc1	6	-1
Cc1ccc(NS(C)(=O)=O)c(C(=O)c2ccccc2)c1	7	3
CNC(=O)COC(=O)c1[nH]c(C)c(C(C)=O)c1C	6	46*
Cn1c(SCC(=O)NC2CCCCC2)nnc1-c1cccc(N)c1	-13	40*
O=[N+]([O-])c1ccc(/C=N/Nc2nc(N3CCCCCC3)nc(N3CCCCCC3)n2)o1	6	4
C/C(=N/NC(=O)Cc1cccn1C)c1ccccc1	2	2
Cc1onc(-c2c(Cl)cccc2Cl)c1C(=O)n1nnc2ccccc21	7	7
COc1cc(/C=c2\sc3n(c2=O)CCCN=3)ccc1O	7	43*
O=C(Nc1nc2n(n1)C(c1ccc(Cl)cc1)CC(c1ccc(Cl)cc1)N2)c1ccco1 (stereo unspecified)	46*	-4
CC1CCN(C(=O)C2CCN(S(=O)(=O)c3cccnc3)CC2)CC1	9	-8
O=C(O)Cn1c(SCc2cccc3ccccc23)nc2ccccc21	4	-1
COCCN=C1Sc2nc3c(C)cccc3cc2CN1Cc1ccco1	4	43*
Cc1c(O)ccc(C(=O)CN2C(=O)c3ccccc3C2=O)c1O	6	59*
CC(C)CNS(=O)(=O)c1ccc2c(c1)OCCO2	6	10
CC(Sc1ccc2ccccc2n1)C(=O)O (stereo unspecified)	-3	-10

Screening data (PubChem)
